The source of these data is PubChem BioAssay AID2551 (National Center for Advancing Translational Sciences (NCATS), 2010).

Out of some 310,000 compounds screened, about 17,000 (5.5%) were called active. Inconclusive results (about 11%) are left out. Many of the other results were omitted from the sample, so actives are more common in it than they were. A number with no mark means an inactive call. Calls come from the whole dose curve; as a rule, active = well fitted inhibition curve with a large enough effect; inconclusive = small, poorly fitted or top-dose-only effect, or effect the other way; inactive = no such curve, though single readings can be large or run the other way.
% is set by controls: 0 for no effect and ±100 for the full control effect; potency is the fitted concentration of half-maximal effect.

Chain of Nuclear receptor ROR-gamma (Mus musculus) (P51450 whole entry, looked up, the tested form may be a part): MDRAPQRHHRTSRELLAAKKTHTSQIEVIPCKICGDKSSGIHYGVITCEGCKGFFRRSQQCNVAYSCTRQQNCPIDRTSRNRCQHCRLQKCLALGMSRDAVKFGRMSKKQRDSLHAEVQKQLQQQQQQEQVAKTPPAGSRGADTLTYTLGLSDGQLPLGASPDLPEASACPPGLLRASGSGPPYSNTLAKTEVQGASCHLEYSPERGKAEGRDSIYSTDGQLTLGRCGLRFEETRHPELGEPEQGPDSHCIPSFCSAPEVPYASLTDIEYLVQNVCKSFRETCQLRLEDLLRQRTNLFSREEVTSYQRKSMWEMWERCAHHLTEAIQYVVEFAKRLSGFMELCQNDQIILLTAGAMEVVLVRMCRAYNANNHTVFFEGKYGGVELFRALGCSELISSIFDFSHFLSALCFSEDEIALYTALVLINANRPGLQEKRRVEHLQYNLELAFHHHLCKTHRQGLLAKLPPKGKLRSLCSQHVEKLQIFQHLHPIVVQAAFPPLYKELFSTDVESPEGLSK

This test deals with Nuclear receptor ROR-gamma (Mus musculus) (UniProt P51450). In words: qHTS for inhibitors of ROR gamma transcriptional activity. Note: nearly all actives have a fitted effect of over 60% in size. To be noted: Drosophila S2 Gal4-RORgamma UAS-luciferase reporter, 20 h; series mostly up to 53.6 µM; activity change, negative = inhibition: at the top concentration. In outline:
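ROR gamma transcriptional activity was tracked as Gal4-UAS luciferase output in stably transfected Drosophila Schneider cells, with compound added 1 hr before 700 uM copper sulfate induction and a 20 hr ambient-temperature incubation.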
(In general: In qHTS, concentration-response curves come from the screen itself.)
With `CC(=O)c1ccc(N2Cc3ccccc3C2)cc1`, the “activity change, negative = inhibition” value is -1.29%.

As to `COc1cc2c(cc1OC)C(C)N(S(=O)(=O)c1cnc(Cl)c(Cl)c1)CC2` (stereo unspecified), the “activity change, negative = inhibition” value is 1.19%.

Take `COC(=O)/C=C/C(=O)NCc1ccco1`: the “activity change, negative = inhibition” value was -21.6%.

`COc1ccc(-c2cc(C(=O)NCc3ccco3)no2)cc1OC`: the “activity change, negative = inhibition” value is 44.4%.

Consider `C=C(C)CNC(=S)N/N=C/c1ccccc1OCC(=O)O`, for which the Potency is 10 µM (active).

For `CCOC(=O)c1c(C)[nH]c(=S)c(C#N)c1-c1ccccc1`, the Potency was 12.6 µM (active).

Consider `COc1cc(-n2c(C)nc3cc(C(=O)NCc4ccco4)ccc32)cc(OC)c1OC`, for which the “activity change, negative = inhibition” value was -10.6%.

Regarding `S=C(NCc1ccco1)Nc1ccc2c(c1)OCCO2`, the “activity change, negative = inhibition” value is -30.9%.

For `COc1cccc(NC(=O)NCc2ccc(F)cc2)c1`, the “activity change, negative = inhibition” value was 13.4%.

As for `COc1cc(C(=O)N[C@@H](C)C(=O)NCc2ccco2)cc(OC)c1OC`, the “activity change, negative = inhibition” value was -0.487%.

`COc1ccc(N2CCC(CNC(=S)Nc3c(C)cccc3C)C2)cc1` (stereo unspecified): the Potency is 0.891 µM (active).

Consider `CCOC(=O)N1CCN(C(=O)c2cn(C)c3ccc(S(=O)(=O)N(CC)CC)cc3c2=O)CC1`, for which the “activity change, negative = inhibition” value is -12.9%.

As for `Cc1c(NC(=O)CSCc2ccccc2)cccc1C(=O)O`, the “activity change, negative = inhibition” value was -17.2%.

As for `Cc1occc(=O)c1OCc1ccc(F)cc1`, the “activity change, negative = inhibition” value was -1.17%.

For the molecule `CC(=O)Nc1ccc(NS(=O)(=O)c2ccc3c(c2)NC(=O)CC(=O)N3)cc1`, the “activity change, negative = inhibition” value is -30.5%.

In the case of `Cn1ncc2c(N3CCCCC3)nc(NCCCO)nc21`, the “activity change, negative = inhibition” value is -17.9%.

For the molecule `O=C(NCc1ccc2c(c1)OCO2)C(=O)NCC1OCCN1S(=O)(=O)c1ccc(F)cc1` (stereo unspecified), the “activity change, negative = inhibition” value was 52.2%.

In the case of `COc1ccc(N2CCN(Cc3nnc(-c4ccccc4)o3)CC2)cc1`, the “activity change, negative = inhibition” value was 2.46%.

For the molecule `O=C(Nc1nnc(-c2ccc(F)cc2)s1)c1c(F)cccc1Cl`, the “activity change, negative = inhibition” value is -37.9%.

Consider `C/C(Cc1ccccc1)=N\NC(=O)CNC(=O)c1ccccc1Cl`, for which the “activity change, negative = inhibition” value was 22.1%.

For the molecule `COc1cccc(NC(=O)CC2C(=O)NCCN2C(=S)Nc2ccc(F)cc2)c1` (stereo unspecified), the “activity change, negative = inhibition” value is 29.9%.

For `CC(C)(C)c1ccc(C(=O)N2CCC(C(=O)N3CCCCC3)CC2)cc1`, the “activity change, negative = inhibition” value was 17.5%.

Consider `Cc1cc(C)cc(NC(=S)NCc2ccc(F)cc2)c1`, for which the Potency was 2.51 µM (active).

Take `COC(=O)c1ccccc1NC(=S)NC(=O)c1ccccc1F`: the Potency was 12.6 µM (active).

Consider `COc1ccccc1-n1cn[nH]c1=S`, for which the “activity change, negative = inhibition” value is -36.8%.

Consider `Cc1ccc2oc(C(=O)N3CCN(C)C[C@@H]3C(C)C)c(C)c2c1`, for which the “activity change, negative = inhibition” value is -0.958%.

Turning to `CNC(=S)N1CCN(c2ccccn2)CC1`, the “activity change, negative = inhibition” value is -8.67%.

In the case of `CCCCCC(O)(CCN1CCCCC1)c1ccccc1` (stereo unspecified), the “activity change, negative = inhibition” value is -2.33%.

Regarding `O=C(NNC1=NCCC1)c1cccc(S(=O)(=O)N2CCCCC2)c1`, the Potency is 12.6 µM (active).

Regarding `S=C(NCc1cccs1)Nc1ccc(Cl)cc1`, the Potency is 6.31 µM (active).

Regarding `CCCNC(=O)CCc1c(C)nc2c(c(C)nn2-c2ccccc2)c1C`, the “activity change, negative = inhibition” value is 2.6%.

Regarding `CCn1c(Cc2ccccc2)nnc1SCc1nc2ccccc2c(=O)[nH]1`, the “activity change, negative = inhibition” value was 43.4%.

As for `C=CCNC(=S)N/N=C/c1ccc(C)s1`, the “activity change, negative = inhibition” value is -12.6%.

In the case of `COc1cc2c(C(=O)N(C)c3cc(Cl)ccc3OC)cn(C)c(=O)c2cc1OC`, the “activity change, negative = inhibition” value was 18.1%.

Consider `CC(=O)N(C)c1ccc(NC(=O)Nc2cccc3ccccc23)cc1`, for which the “activity change, negative = inhibition” value was -22.6%.

Turning to `CCCCc1ccc(NC(=O)NCc2cccnc2)cc1`, the “activity change, negative = inhibition” value was 26.2%.

Take `Cc1ccc(C)c2[nH]c(=O)c(CCNC(=O)c3cccs3)cc12`: the “activity change, negative = inhibition” value was -1.69%.

Take `CC(C)NC(=S)NN=C1CCCCCCCCCCC1`: the Potency is 0.447 µM (active).

As to `Cc1cc(=O)oc2c3c(cc(OCC(=O)NCc4ccccn4)c12)OC(C)(C)CC3`, the “activity change, negative = inhibition” value was 5.08%.

On to `COc1ccc(/C=N/NC(=O)c2ccc3c(c2)OCCO3)c(OC)c1`, for which the “activity change, negative = inhibition” value is 13.5%.

Regarding `CN(CC1CCCN(CCc2cccc(C(F)(F)F)c2)C1)C(=O)c1ccc2nc[nH]c2c1` (stereo unspecified), the “activity change, negative = inhibition” value was -10.7%.

On to `CCOc1ccccc1N=C1NC(=O)CS1`, for which the “activity change, negative = inhibition” value is -3.07%.

On to `O=c1[nH]c(=S)[nH]c2[nH]c(=S)[nH]c12`, for which the “activity change, negative = inhibition” value was 8.76%.

Turning to `O=C(N/N=C/c1c[nH]c2ccccc12)c1ccccc1O`, the Potency is 5.62 µM (active).

As to `CCCn1c(C(O)c2ccc(OCC)cc2)nc2ccccc21` (stereo unspecified), the “activity change, negative = inhibition” value is -25.6%.

Turning to `Cc1ccccc1C(=O)Nc1ccc(N2CCCCCC2)cc1`, the “activity change, negative = inhibition” value was 14.4%.

As to `CC(=O)Nc1ccc(NC(=O)CCCNC(=O)c2ccc(Cl)cc2)cc1`, the “activity change, negative = inhibition” value was 9.12%.

In the case of `O=C(Nc1ccncc1)c1ccc([N+](=O)[O-])cc1Cl`, the “activity change, negative = inhibition” value was -3.39%.

On to `CC(=O)c1ccc(N2CCN(C(=O)CCc3ccccc3)CC2)cc1`, for which the “activity change, negative = inhibition” value was 23.9%.

For the molecule `O=C(O)CCCn1c(=O)c2cccn2c2ccc(F)cc21`, the “activity change, negative = inhibition” value was 6.5%.

Consider `CC(=O)Nc1ccc(-c2nc3ccccc3o2)cc1`, for which the “activity change, negative = inhibition” value is -26.3%.

Consider `O=C(/C=C/c1ccco1)NC(=S)Nc1ccccc1Br`, for which the Potency is 11.2 µM (active).

Take `O=C(CCNC(=O)C1CCN(S(=O)(=O)c2ccccc2)CC1)NC1CC1`: the “activity change, negative = inhibition” value is -5.98%.

In the case of `CCn1c2ccccc2c2cc(NC(=O)CNC)ccc21`, the “activity change, negative = inhibition” value is -24.9%.

Turning to `O=C(NCC(=O)N1CCC2(CC1)NCCc1[nH]cnc12)c1ccc(Br)cc1`, the “activity change, negative = inhibition” value was -10.7%.

In the case of `COCCOC(=O)C1=C(C)N=c2s/c(=C\c3cccs3)c(=O)n2C1c1cccs1` (stereo unspecified), the “activity change, negative = inhibition” value was 17.2%.
